MazF activator: increases E. coli MazEF RNase cleavage of RNA. P0AE70. FAM/BHQ RNA-DNA oligo cleavage fluorescence, 5 h. activation, % at 20 µM. 0.32% of 350,000 active; in the data active means activation above about 50%
Target sequence (P0AE70 whole entry, looked up): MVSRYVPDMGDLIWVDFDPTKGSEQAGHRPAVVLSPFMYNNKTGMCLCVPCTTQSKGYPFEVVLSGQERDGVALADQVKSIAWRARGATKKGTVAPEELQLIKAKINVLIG
FBA Mtb inh: inhibitors of M. tuberculosis fructose-bisphosphate aldolase. inhibition, % at 1 µM. AID 588726. 2.3% of 360,000 active. P9WQA3. purified M. tuberculosis FBA, fluorescence read-out; in the data active means inhibition above about 27%
Target sequence (P9WQA3 whole entry, looked up): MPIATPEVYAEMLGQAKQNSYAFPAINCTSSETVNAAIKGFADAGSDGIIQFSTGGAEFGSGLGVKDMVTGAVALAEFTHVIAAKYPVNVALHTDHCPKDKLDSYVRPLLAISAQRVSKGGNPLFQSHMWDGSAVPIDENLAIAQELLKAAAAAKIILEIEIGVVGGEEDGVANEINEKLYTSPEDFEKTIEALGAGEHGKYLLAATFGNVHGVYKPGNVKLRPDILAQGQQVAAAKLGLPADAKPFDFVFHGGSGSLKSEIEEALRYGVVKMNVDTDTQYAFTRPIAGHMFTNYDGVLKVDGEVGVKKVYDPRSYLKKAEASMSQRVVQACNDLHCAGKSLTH
GDH-TPI inh: counter-screen for M. tuberculosis FBA inhibitors: GDH-TPI coupled enzymes. GDH-TPI coupled enzyme counterscreen, NADH absorbance. inhibition, % at 4.8 µM. 1.2% of 360,000 active. AID 588335
CCHF vOTU inh: CCHFV vOTU protease inhibition. AID 651958. Pep-AMC fluorescence. inhibition, % at 11.5 µM. 0.55% of 370,000 active
Mtb betalactam: beta-lactam sensitization of Mtb H37Rv. M. tuberculosis H37Rv growth with meropenem, percent inhibition. inhibition, % at 25 µM. 0.27% of 330,000 active. AID 434955; call rule not given here;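 further: growth measured after seven days incubation then overnight dye step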
Each line names hits and unclear results; the compound was inactive in the other large screens; ! = not active in a repeat. A selection: hits, their analogues and other compounds. The true share with any hit is near 4%. Unless noted, no stated cut-off is given here; in the data, active means inhibition above about 30%; inactive means the rest.

CCc1nn(CC(=O)NCCCc2ccccc2)c(=O)c2cc3c(OC)cccc3n12	none
COc1ccc2cc3c(N)nn(C(=O)c4cccc(F)c4)c3nc2c1	none
COC(=O)[C@H](CC(C)C)N(CCc1cn(Cc2ccc(C)cc2)nn1)S(=O)(=O)c1ccc(F)cc1Br	none (no result: MazF activator, FBA Mtb inh, GDH-TPI inh, Mtb betalactam)
Cn1c2ccccc2c(=O)c2c(=O)n(Cc3ccco3)c(-c3ccc(F)cc3)nc21	none
O=C1CCC2(CCCCC2)N1CCCO	none (no result: MazF activator, FBA Mtb inh, GDH-TPI inh, Mtb betalactam)
COc1ccc(C2C(C(=O)Nc3ccc(F)cc3F)CCC(=O)N2c2ccc(OC)cc2)cc1 (centres undefined)	none (no result: MazF activator, FBA Mtb inh, GDH-TPI inh, Mtb betalactam)
CC(C)C[C@@H]1COc2cc(Br)ccc2S(=O)(=O)N1Cc1cn(Cc2ccc(Br)cc2)nn1	none (no result: MazF activator, FBA Mtb inh, GDH-TPI inh, Mtb betalactam)
CC1(C)OC(=O)C(=NNc2ccccc2C(=O)O)C(=O)O1	GDH-TPI inh 49
NC(=O)c1ccc(/C=N/O)[n+](Cc2ccccc2)c1	GDH-TPI inh 35
Cc1cc(OC(C)C(=O)NCc2cccnc2)c2c3c(c(=O)oc2c1)CCC3 (centres undefined)	none
O=C1C(=O)N(Cc2cccnc2)C(c2ccccn2)/C1=C(/O)c1ccccc1 (centres undefined)	none
CN(C(=O)NC(=O)C1=C(N2CCOCC2)/C(=C/c2ccccc2)CC1)S(C)(=O)=O	FBA Mtb inh 114
O=C(NNC(=O)c1ccc2ccccc2c1)c1cccc(Br)c1	none (no result: Mtb betalactam)
Cc1cc(F)ccc1NC(=O)c1ccc(NS(=O)(=O)c2cccs2)cc1	none (no result: Mtb betalactam)
COC(=O)c1ccc(C(=O)Nc2ccc3nc(-c4cccnc4)[nH]c3c2)cc1	none
C#CCNC(=O)C[C@@H]1C(=O)N(Cc2ccc(OC)cc2)/C2=C/CCCCC[C@@]21C(=O)OCC	none (no result: MazF activator, FBA Mtb inh, GDH-TPI inh, Mtb betalactam)
Cc1cccc2sc(NC(=O)c3ccc(NS(=O)(=O)c4cccs4)cc3)nc12	GDH-TPI inh 32
Cc1cc(C(=O)NN=Cc2ccc(-c3ccc(F)cc3)o2)c(C)o1	GDH-TPI inh 53
COc1ccc(-c2cc(=O)c3cc(OC)ccc3[nH]2)cc1	FBA Mtb inh 76 (no result: CCHF vOTU inh)
CCN1CCN(C(=O)c2cc3c(=O)n4ccccc4nc3s2)CC1	FBA Mtb inh 192
O=[N+]([O-])c1ccc(-c2cnc(NO)nc2)cc1	none
COc1ccc(C(=O)C[n+]2ccc3c(c2)nc(Cc2ccccc2)n3C)cc1	none (no result: MazF activator, FBA Mtb inh, GDH-TPI inh, Mtb betalactam)
CCN1CCCCC(NC(=O)c2ccc(Cl)cc2Cl)C1=O (centres undefined)	none (no result: MazF activator, FBA Mtb inh, GDH-TPI inh, Mtb betalactam)
C=C(C)Cn1c2ccc(NC(=O)NCc3ccc(F)cc3)cc2c(=O)n1C	FBA Mtb inh 190 (no result: MazF activator, Mtb betalactam)
CC(C)CCNC(=O)C1CCN(c2cncnc2)CC1	none (no result: MazF activator, FBA Mtb inh, GDH-TPI inh, Mtb betalactam)
Cc1ccc(NC(=O)OCCCN2C(=O)CCC23CCC(C)CC3)cc1 (centres undefined)	none (no result: MazF activator, FBA Mtb inh, GDH-TPI inh, Mtb betalactam)
COc1ccccc1/C=C1\SC(=O)N(CC(=O)NCCCn2ccnc2)C1=O	none
Cc1cc(C(=O)N/N=C/c2cccc([N+](=O)[O-])c2O)n[nH]1	none
Cc1c(C(=O)Nc2ccc3c(c2)OCCO3)sc2ncnc(N3CCCCC3C)c12 (centres undefined)	GDH-TPI inh 31
CSc1ccc(/C=N/NC(=O)c2sccc2C)cc1	GDH-TPI inh 45
CC(=O)Nc1cnc(-c2cc(C)c(O)c(C)c2)cn1	GDH-TPI inh 32 (no result: MazF activator, Mtb betalactam)
O=C(CCc1ccccc1)N[C@H]1[C@H](OC(=O)c2ccco2)CCC[C@]12C(=O)N(Cc1ccccc1)c1ccccc12	none (no result: MazF activator, FBA Mtb inh, GDH-TPI inh, Mtb betalactam)
COc1ccc(/C=N\NC(=O)Cc2cccs2)c(OC)c1OC	none (no result: MazF activator, FBA Mtb inh, GDH-TPI inh, Mtb betalactam)
COc1ccc(-c2c(NC(C)=O)n(C)c3ccccc3c2=O)cc1	GDH-TPI inh 36.1
C=CCN1[C@@H](Cc2ccccc2)COc2cccc(N3CCCC3)c2S1(=O)=O	none (no result: MazF activator, FBA Mtb inh, GDH-TPI inh, Mtb betalactam)
CC(C)(C)NC(=O)C[C@H]1C[C@H](C(=O)N2CCCCC2)[C@@]2(C)c3[nH]c4cc(-c5ccco5)ccc4c3CCN2C1=O	none (no result: Mtb betalactam)
COc1ccc(-c2nc(C#N)c(N3CCCCCC3)o2)cc1	FBA Mtb inh 193.7
COc1ccc(/C=C2\SC(=Nc3ccccc3OC)NC2=O)cc1	GDH-TPI inh 50
Cn1cccc1/C=N/NC(=O)c1cccnc1	GDH-TPI inh 48
CC(C)CCN(C)C1CCN(C(=O)Nc2ccc3c(c2)OCO3)CC1	none (no result: MazF activator, FBA Mtb inh, GDH-TPI inh, Mtb betalactam)
C[C@H](O)[C@@H]1CN2CCc3c([nH]c4c(-c5ccc6c(c5)OCO6)cccc34)[C@@H]2C[C@@H]1N(C)C(=O)c1ccccc1F	none (no result: MazF activator, FBA Mtb inh, GDH-TPI inh, Mtb betalactam)
COc1ccc2cc(CN(CC3CCCO3)S(=O)(=O)c3ccccc3Cl)c(=O)[nH]c2c1 (centres undefined)	GDH-TPI inh 32
C[C@@H]1COc2cc(Br)ccc2S(=O)(=O)N1Cc1cn(Cc2ccc(Cl)cc2)nn1	none (no result: MazF activator, FBA Mtb inh, GDH-TPI inh, Mtb betalactam)
Cc1ccsc1/C=N/NC(=O)c1nnn(-c2nonc2N)c1C(C)C	GDH-TPI inh 34
Cc1ccc(Cn2ccc(-c3cnc(-c4ccccc4)s3)n2)cc1	FBA Mtb inh 52.4
O=C(N/N=C/c1ccc2c(c1)OCO2)c1cccc(NC(=O)c2ccccc2Cl)c1	none
CCc1ccc(/C=C2/C(=O)NC(=O)N2C(C)=O)cc1	GDH-TPI inh 40
Cc1ccc(C(=O)CC(=O)c2ccccc2)cc1	none
CNC(=O)c1cc2c(=O)n3cccc(C)c3nc2n(C(C)C)c1=N	FBA Mtb inh active
CC(=O)c1cccc(NC(=O)C2Cc3c(-c4cccc(C(C)=O)c4)ccnc3O2)c1 (centres undefined)	none (no result: MazF activator, Mtb betalactam)
CC(=O)/C=N/Nc1ccccc1	GDH-TPI inh 36
CCC(CO)Nc1ccn2nc(-c3ccccc3)cc2n1 (centres undefined)	none (no result: MazF activator, Mtb betalactam)
COC(=O)[C@]12C(=O)NC[C@H](CN1c1ccc(Cl)c(C)c1)N2C	none
N#CCCN1CCN(C(=S)c2ccc(-c3cccc(Cl)c3)o2)CC1	GDH-TPI inh 39
CCN(CC)c1ccc(C=Nc2cccc(S(=O)(=O)N3CCOCC3)c2)c(O)c1	GDH-TPI inh 61.4
COc1ccc(CN2C(=O)[C@]3(NCCc4c3[nH]c3ccc(OC)cc43)c3cc(F)ccc32)cc1	none (no result: MazF activator, FBA Mtb inh, GDH-TPI inh, Mtb betalactam)
CC(=O)Nc1nonc1NC(C)=O	none
CN(CCO)c1nc(N)c(C#N)c(CC#N)c1C#N	GDH-TPI inh 34
O=C(Nc1nccs1)c1ccc(-c2cccc([N+](=O)[O-])c2)o1	none
Cc1nc2ccc(NC(=O)c3ccco3)cc2nc1C	none
CC1=Nc2ccccc2/C1=C\c1nc(-c2ccc(C(F)(F)F)cc2)oc1O	MazF activator 57
O=C(N/N=C/c1ccco1)c1ccccn1	GDH-TPI inh 35
Cc1nn(CCC(=O)NNC(=O)Nc2ccccc2F)c(C)c1[N+](=O)[O-]	none (no result: MazF activator, FBA Mtb inh, GDH-TPI inh, Mtb betalactam)
O=C(NCCc1ccccc1)OCc1cn(Cc2ccc(Cl)cc2)nn1	none (no result: MazF activator, FBA Mtb inh, GDH-TPI inh, Mtb betalactam)
Cn1nc(-c2ccccc2)c2ncc(C(F)(F)F)cc21	FBA Mtb inh 28 (no result: CCHF vOTU inh)
C(=NN=Cc1c[nH]c2ccccc12)c1c[nH]c2ccccc12	GDH-TPI inh 40.7 (no result: Mtb betalactam)
CCN1C(=O)/C(=C2/C=Cc3ccccc3N2CC)SC1=S	none
Cc1ccc(/C=N/NC(=O)c2ccc(C(=O)N/N=C/c3ccc(C)s3)o2)s1	GDH-TPI inh 68
C/C(C=NNC(=O)CSc1nnc(-c2ccc(Cl)cc2)n1-c1ccc(C)cc1)=C\c1ccccc1	none (no result: MazF activator, FBA Mtb inh, GDH-TPI inh, Mtb betalactam)
Oc1ccc(/C=N/NC(=S)NCc2ccco2)cc1	none

Source: PubChem
